Data from PubChem BioAssay AID903 (National Center for Advancing Translational Sciences (NCATS), 2007).
The whole screen tested about 55,000 compounds, of which about 340 (0.62%) were called active. Roughly 3% stayed inconclusive and do not appear here. The call rests on the fitted dose curve; in most records, active means well fitted cell-killing curve with a large enough effect; inconclusive means small, poorly fitted or top-dose-only effect; inactive means no such curve, though single readings can be large or run the other way. Many of the other results were omitted from the sample, so actives are more common in it than they were.

Assay: qHTS Screen for Compounds that Selectively Target Cancer Cells with p53 Mutations: Cytotoxicity of p53 Null Cells at the Permissive Temperature; further: nearly all actives have a fitted effect of over 55% in size;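 on activity change, negative = cytotoxicity: 0% = DMSO only and -100% = full killing by 100 µM tamoxifen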
Settings: H1299-neo p53 null cells, ATP luminescence, 24 h, 32C; series mostly up to 46.1 µM; activity change, negative = cytotoxicity: at the top concentration
Excerpt: NIH Chemical Genomics Center [NCGC] NIH Molecular Libraries Screening Centers Network [MLSCN] MLSCN Grant: 1 X01 MH079844-01 Assay Submitter (PI): Dr. SUN, YI, University of Michigan NCGC Assay Overview: Synthetic Lethal Screen for Compounds to Kill Cancer Cells with p53 Mutation. Tumor suppressor gene p53 serves as a major cellular barrier against tumorigenesis. […] The goal of this screening is to identify small molecule probes that selectively kill cancer cells with mutations in p53. This screening was carried out using two lines of H1299 lung cancer cells. The H1299-p53 A138V line express a temperature sensitive p53 mutant (p53ts) in which the mutant p53 protein (A138V) is in the mutant confirmation when grown at 39C (the nonpermissive temperature) and in the wild type conformation when grown at 32C (the permissive temperature). A H1299-neo line (p53 null) grown at both 39C and 32C were used as counter-screens to filter out false positive associated with temperature shifting. The small molecular compounds that selectively target mutant p53-containing cancer cells were selected as candidate probes for further study. A cytotoxicity assay based on the measurement of ATP contents in cells was used in this screen. Concentration-responses of all the compounds in the library collection were determined in qHTS using the cell lines and temperature conditions as above.
NCGC Assay Protocol Summary: Both the H1299-p53A138V and H1299-neo cell lines were provided by Dr.Yi Sun, a PI at the University Michigan. The cells were maintained and cultured at 37C. The resuspended frozen cells were used to plate the cells in the 1536-well assay plates at a density of 600 cells per well in 5 ul medium. The assay plates with the cells were incubated at 37C for 16 to 30 hours before the experiments. The library compounds in DMSO solution were added to the cells in assay plates and incubated 24 hours at 39C (for mutant p53 conformation) or 32C (for normal p53 conformation as control). An ATP_lite assay kit (PerkinElmer) was used to determine the cell viability. Tomaxifen (100uM) was used as the positive control for cell killing. Data were normalized to the controls for basal activity (DMSO only) and 100% killing (100uM tamoxifen). AC50 values were determined from concentration-response data modeled with the standard Hill equation. P53 assay protocol: 1. Reagent; 5 uL H1299-p53A138V or H1299-neo cell cells/well 2. Time; overnight; 37C incubation 3. Compounds; 23 nL; 5.9 nM to 46 uM 4. Controls; 23 nL; Tamoxifen 100 uM 5. Time; 24 hr; 32C incubation 6. Reagent; 3 uL; ATP_Lite reagent 7. Time; 20 min; Room Temperature 8. Detection; Luminescence; Viewlux plate reader Keywords: p53, synthetic lethal, cancer, cell viability, cytotoxicity, H1299 cell line, luminescence, MLSMR, MLSCN, NIH Roadmap, qHTS, NCGC
Potency means the concentration at half of the fitted maximal effect.

Row | Structure (SMILES) | activity change, negative = cytotoxicity | Potency
1 | O=C(Nc1ccc(Br)cc1)c1cc2nc(-c3ccccc3)cc(-c3ccccc3)n2n1 | 1.89% (inactive) | 
2 | COc1ccc(C(=O)OCC(=O)NC(=O)CCSc2ccccc2)cc1 | -8.99% (inactive) | 
3 | CCOc1ccc(C(O)Cc2nc3ccccc3n2C)cc1 (stereo unspecified) | -7.33% (inactive) | 
4 | O=C(NCC(c1ccc(Cl)cc1)N1CCOCC1)c1ccccc1F (stereo unspecified) | 0.172% (inactive) | 
5 | Cc1ccc(CN2CCC(CNC(=O)c3cnn(-c4ccccc4Cl)c3C3CCN(C(=O)OC(C)(C)C)CC3)CC2)cc1 | 15.7% (inactive) | 
6 | CCOc1ccccc1NC(=O)C1CCCN(S(=O)(=O)c2cn(C)cn2)C1 (stereo unspecified) | -7.67% (inactive) | 
7 | CN(C)c1ccc(NC(=O)CSc2nc(-c3ccco3)cc(C(F)(F)F)n2)cc1 | 10.9% (inactive) | 
8 | O=C(CSc1nc2nccnc2c(=O)n1CCc1c[nH]c2ccccc12)Nc1ccccc1F | 34% (inactive) | 
9 | Cc1ccc(-n2nnnc2CNC(=O)c2ccccc2C)cc1C | 9.36% (inactive) | 
10 | O=C(Cc1c[nH]c2ccccc12)N/N=C/c1cccc(F)c1 | -18.8% (inactive) | 
11 | CCCOc1ccc(-c2cccc(NS(=O)(=O)c3ccccc3)c2)nn1 | 22.4% (inactive) | 
12 | N#CC1(NC(=O)COc2ccc3oc4ccccc4c3c2)CCCCC1 | -4.07% (inactive) | 
13 | Cc1ccc(CSc2nc3cccnc3n2Cc2ccc(C(=O)NC3CC3)cc2)cc1 |  | 2.51 µM (active)
14 | Cc1cccc(N2CCN(C(=O)c3ccc(Nc4nc5ccccc5n5nnnc45)cc3)CC2)c1C | -5.36% (inactive) | 
15 | COc1ccc(N2CCN(c3nc(-c4ccccc4F)nc4ccccc34)CC2)cc1 | 13.6% (inactive) | 
16 | COc1ccc(CNC(=O)c2ccc3c(O)c(S(=O)(=O)c4ccccc4)c(=O)[nH]c3c2)cc1 | -14.3% (inactive) | 
17 | COC(=O)c1cc2occc2n1Cc1nc(-c2ccc(C)cc2)oc1C | -11.9% (inactive) | 
18 | O=c1c2cccnc2n(Cc2cccc(F)c2)c(=O)n1Cc1ccccc1Cl | -7.53% (inactive) | 
19 | Cc1ccc(-n2c(CNc3ccc(F)cc3)nnc2SCC(=O)N2CCOCC2)cc1 | -5.26% (inactive) | 
20 | COc1ccc(S(=O)(=O)n2nc(C)c(S(=O)(=O)N3CCCCCC3)c2C)cc1 | -2.68% (inactive) | 
21 | COc1ccccc1Nc1c2c(nc3ccc(NC(=O)/C=C/c4cc(OC)c(OC)c(OC)c4)cc13)CCCC2 |  | 15.8 µM (active)

Row | Structure (SMILES) | activity change, negative = cytotoxicity | Potency
22 | CCCCOc1ccc(Cn2c(=O)oc3ccc(C)cc32)cc1OC | -0.124% (inactive) | 
23 | CCc1nc2cccnc2n1-c1ccc(CC(=O)Nc2c(C)cccc2C)cc1 | 6.52% (inactive) | 
24 | COc1ccc(-c2cc(C(=O)Nc3sc4c(c3C(N)=O)CCCC4)no2)cc1 | 0.619% (inactive) | 
25 | CCC(=O)NCc1cc(-c2nn(C)c(=O)c3ccccc23)ccc1OC | -3.54% (inactive) | 
26 | CCNC(=O)Cn1nc(C)n2c(cc3c(OC)cccc32)c1=O | -6.05% (inactive) | 
27 | CCOC(=O)NC(=O)CSc1nnc(SCCC(=O)O)s1 | -2.55% (inactive) | 
28 | Cc1ccc(CNC(=O)CCNS(=O)(=O)c2ccc3c(c2)oc(=O)n3C)cc1 | -2.38% (inactive) | 
29 | CCC(=O)N1CCc2cc(S(=O)(=O)CCC(=O)N3CCN(c4ccccc4F)CC3)ccc21 | 9.11% (inactive) | 
30 | COc1cc(C(=O)Nc2ccc(OCc3cc(=O)n4cc(C)sc4n3)cc2)cc(OC)c1OC | -1% (inactive) | 
31 | COc1cccc(C2C(C(=O)Nc3ccc(C)cc3C)=C(C)Nc3c(C(=O)Nc4ccccc4)cnn32)c1 (stereo unspecified) | 30.5% (inactive) | 
32 | CCOc1ccc(NC(=O)CCc2c(C)nn(-c3ccc(N4CCCC4)nn3)c2C)cc1 | -3.11% (inactive) | 
33 | CCN(CC)S(=O)(=O)c1nnc(NC(=O)COc2ccccc2Cl)s1 | -17.3% (inactive) | 
34 | Cc1ccccc1CSc1nc(-c2ccccc2)nc2c1Cc1c(CO)cnc(C)c1O2 | -0.829% (inactive) | 
35 | Cc1ccccc1NC(=O)c1c(NC(=O)c2ccccc2F)sc2c1CCC(C)C2 (stereo unspecified) | 1.58% (inactive) | 
36 | CCOc1ccc(C(=O)Nc2ccc3nc4c(c(Nc5ccccc5OC)c3c2)CCCC4)cc1 | -13% (inactive) | 
37 | Cc1nn2c(=O)cc(COC(=O)c3cccc(NC(=O)COc4ccccc4Cl)c3)nc2s1 |  | 12.6 µM (active)
38 | CCn1c(O)c(N=NC(=O)c2cccc(S(=O)(=O)N3CCCCC3)c2)c2ccccc21 | -1.69% (inactive) | 
39 | O=C(CCC(=O)N1CC2CCCN2c2ccccc21)NCc1ccccc1Cl (stereo unspecified) | -2.37% (inactive) | 
40 | Cc1nn(-c2nc(-c3ccccc3)cc(C(F)(F)F)n2)c(C)c1Cl | 5.91% (inactive) | 
41 | Cn1c(=O)cc(OCC(=O)N2CCN(c3ccccc3F)CC2)c2ccccc21 | -5.26% (inactive) | 
42 | Cc1ccccc1Nc1nn2c(=O)c3ccc(C(=O)NCCc4ccc(Cl)cc4)cc3nc2s1 | -15.5% (inactive) | 

Row | Structure (SMILES) | activity change, negative = cytotoxicity | Potency
43 | COc1ccc2oc(=O)c(-c3cn4c(n3)sc3cc(OC)ccc34)cc2c1 | -2.92% (inactive) | 
44 | Cc1ccccc1CSCCNC(=O)c1ccc(Cl)c(S(=O)(=O)N2CCOCC2)c1 | 7.74% (inactive) | 
45 | CCNC(=S)N1CCC(c2nc3cc(C)c(C)cc3[nH]2)CC1 | 8.34% (inactive) | 
46 | Cc1ccccc1NC(=O)CN1C(=O)C(C)(C)c2ccccc21 | -2.97% (inactive) | 
47 | CC1CCc2noc(NC(=O)c3ccc([N+](=O)[O-])cc3)c2C1 (stereo unspecified) | -0.123% (inactive) | 
48 | COc1ccc(NC(=O)c2ccco2)cc1NC(=O)c1ccc(C#N)cc1F | -5.82% [at 9.22 µM] (inactive) | 
49 | Cc1nn2c(=O)cc(COC(=O)c3ccccc3NC(=O)COc3ccccc3C)nc2s1 | -5.39% (inactive) | 
50 | CCCCCn1c(CCNC(=O)c2ccc(F)cc2)nc2ccccc21 | 10.3% (inactive) | 
51 | CCOc1ccc(NC(=O)c2ncoc2-c2ccco2)cc1 |  | 12.6 µM (active)
52 | COc1ccccc1N1CCN(C(=O)C2CCN(S(=O)(=O)c3c(C)noc3/C=C/c3ccc(C)cc3)CC2)CC1 | 8.32% (inactive) | 
53 | Cc1ccc(NC(=S)NC(=O)/C=C/c2ccc(Cl)cc2)cc1 | 0.296% (inactive) | 
54 | CCCCc1nn2c(=O)cc(COC(=O)c3cccc(NC(=O)COc4ccccc4)c3)nc2s1 | -9.02% (inactive) | 
55 | O=C(NCc1ccccc1)C(=O)NCC(c1ccco1)S(=O)(=O)c1ccc(Cl)cc1 (stereo unspecified) | 7.23% (inactive) | 
56 | Cc1ccc(NC(=O)c2cn3c4c(ccc(Cl)c4c2=O)OC(C)C3)cc1C (stereo unspecified) | -6.91% (inactive) | 
57 | CCOc1ccc(CCNC(=O)c2cc3c(=O)n(C)c4ccccc4c3n2C)cc1 | -5.8% (inactive) | 
58 | CC(=O)c1ccc(NC(=O)Nc2ccc([N+](=O)[O-])cc2C)cc1 | -16.8% (inactive) | 
59 | Cc1ccc(C2CCN(C(=O)c3cnn(-c4ccccc4Cl)c3C3CCN(C(=O)OC(C)(C)C)CC3)C2)cc1 (stereo unspecified) | 5.82% (inactive) | 
60 | CCOc1cc(CNCc2ccccn2)ccc1OCC(=O)NC(C)(C)C | -6.1% (inactive) | 
61 | CCCOc1ccc(C2c3c(-c4ccccc4O)n[nH]c3C(=O)N2Cc2cccnc2)cc1 (stereo unspecified) | 38.5% (inactive) | 
